The record followed here is ChEMBL document CHEMBL4513146, “CO-ADD screening of Karazin Kharkiv National University (Ukraine) compounds”.

Potency and affinity values are given separately.

The test system of this test is Escherichia coli. As to conditions: Concentration 32 ug.mL-1;; ASSAY_TEST Inhibition of Bacterial Growth; detection method Absorption (OD600); MEDIA CAMHB; plate type 384well; NBS; CORNING #3640; time 18 hr.
Turning to `COc1ccc(-n2ccn3c(-c4cccc([N+](=O)[O-])c4)nnc3c2=O)cc1`, the Inhibition is -6.72%.

For the molecule `CCCCOc1ccc(-c2cc3c4nnc(SCC(=O)N(C)c5ccc(F)cc5)n4ccn3n2)cc1`, the Inhibition is -5.6%.

On to `CCc1nnc2c(SCC(=O)Nc3ccc(OC)c(Cl)c3)nc3ccccc3n12`, for which the Inhibition is on record as 5.47%.

As for `COc1ccc(NC(=O)Cn2nc3ccc(SCc4ccc(Cl)cc4)nn3c2=O)cc1`, the Inhibition is reported as -10.26%.

On to `O=S(=O)(c1ccc2nncn2c1)N(Cc1cc(F)cc(F)c1)c1cc(F)cc(F)c1`, for which the Inhibition is -4.65%.

Turning to `O=C(CSc1nnc2c(=O)n(-c3cccc(F)c3)ccn12)Nc1ccc(Br)cc1F`, the Inhibition is listed as -1.22%.

As to `COc1ccc(-c2cc3c4nnc(SCC(=O)Nc5ccccc5C(F)(F)F)n4ccn3n2)cc1`, the Inhibition is 1.87%.

With `CCOC(=O)c1ccccc1NC(=O)Cn1nc2c3sc(N4CCCC4)nc3ncn2c1=O`, the Inhibition is listed as -3.52%.

As for `O=C(CCc1nnc2c(N3CCCCC3)nc3ccccc3n12)NCc1ccc2c(c1)OCO2`, the Inhibition amounted to 2.95%.

Consider `O=c1n(Cc2nc(-c3ccc(Br)cc3)no2)nc2ccc(-c3ccccc3)nn12`, for which the Inhibition is -5.77%.

For `Cc1cc(NC(=O)CSc2nc3ccccc3n3cnnc23)ccc1Br`, the Inhibition is listed as 3.15%.

In the case of `COc1ccc(NC(=O)Cn2nc3c4cc(-c5ccc(C)c(C)c5)nn4ccn3c2=O)c(OC)c1`, the Inhibition is -14.02%.

Take `Cc1ccc(C)c(Cn2nc3n(CCC(C)C)c(=O)c4sccc4n3c2=O)c1`: the Inhibition was found to be 1.02%.

Regarding `O=C(CCc1nnc2c3cc(-c4ccccc4)nn3ccn12)N1CCN(C(=O)c2ccco2)CC1`, the Inhibition is given as 0.93%.

Regarding `COc1cc(NC(=O)CSc2nnc3c(=O)n(-c4ccc(C)c(C)c4)ccn23)cc(OC)c1`, the Inhibition is -13.82%.

In the case of `O=C(CSc1nnc2c3cc(-c4ccccc4)nn3ccn12)NCc1ccc(Cl)cc1`, the Inhibition is -1.12%.

As for `Cc1ccc(CN(c2ccc(C(C)C)cc2)S(=O)(=O)c2cccn3c(C)nnc23)cc1`, the Inhibition was -8.61%.

For the molecule `COc1ccc(-c2cc3c4nnc(SCC(=O)NCc5ccccc5)n4ccn3n2)cc1`, the Inhibition is recorded as -21.63%.

As for `CCc1ccc(N(Cc2ccc(C)cc2)S(=O)(=O)c2cccn3cnnc23)cc1`, the Inhibition is on record as 2.14%.

Turning to `Cc1cc(C)c(NC(=O)Cn2nc3c(SC4CCCCC4)nccn3c2=O)c(C)c1`, the Inhibition was -1.77%.

Turning to `Cc1ccc(Sc2ccc3nn(CC(=O)Nc4ccc(F)c(Cl)c4)c(=O)n3n2)cc1`, the Inhibition was found to be 0.26%.

For `COc1ccc(NC(=O)Cn2nc3c4cc(-c5ccc(C)c(C)c5)nn4ccn3c2=O)cc1OC`, the Inhibition is on record as -0.24%.

Regarding `CSc1ccc(CNC(=O)Cn2nc3c(Oc4ccc(C)cc4)nccn3c2=O)cc1`, the Inhibition is recorded as -5.13%.

Turning to `COc1cccc(Oc2nccn3c(=O)n(CC(=O)Nc4ccccc4C(F)(F)F)nc23)c1`, the Inhibition was -0.25%.

Consider `COc1cccc(CN(c2cccc(C)c2)S(=O)(=O)c2ccc3nnc(C)n3c2)c1`, for which the Inhibition is -6.19%.

In the case of `Cc1cc(C)cc(N(Cc2ccc(F)cc2)S(=O)(=O)c2cccn3cnnc23)c1`, the Inhibition is reported as -5.96%.

For the molecule `O=C(CSc1nnc2c(=O)n(-c3ccccc3)ccn12)Nc1ccc(F)cc1`, the Inhibition is -2.43%.

With `Cc1cc(C)cc(Nc2nc(C)cc3nn(CC(=O)Nc4ccc(C)c(F)c4)c(=O)n23)c1`, the Inhibition was -0.61%.

On to `CCOc1ccc(-n2ccn3c(SC(CC)C(=O)Nc4ccc(C(C)C)cc4)nnc3c2=O)cc1` (stereo not given), for which the Inhibition was -6.24%.

On to `CCc1nnc2c(SCC(=O)Nc3c(C)cc(C)cc3C)nc3ccccc3n12`, for which the Inhibition is reported as 3.61%.

For the molecule `CCc1nnc2c(S(=O)(=O)N(Cc3ccccc3Cl)c3ccccc3)cccn12`, the Inhibition is -6.41%.

Take `Cc1cccc(NC(=O)c2ccc3nn(CC(=O)N4CCc5ccccc5C4)c(=O)n3c2)c1`: the Inhibition is on record as -8.84%.

On to `Cc1ccc(-c2cc3c4nn(CC(=O)Nc5ccccc5F)c(=O)n4ccn3n2)cc1C`, for which the Inhibition is -9.57%.

Take `COc1cccc(NC(=O)Cn2nc3c(Oc4ccccc4)nccn3c2=O)c1`: the Inhibition is -5.32%.

As for `O=C(Cn1nc2c3sccc3ncn2c1=O)Nc1ccc2c(c1)OCO2`, the Inhibition is listed as -14.29%.

As for `Cc1ccc(NC(=O)CSc2nc3ccccc3n3c(C(C)C)nnc23)cc1Cl`, the Inhibition is -6.42%.

With `CCCn1c(=O)c2sccc2n2c(=O)n(CC(=O)c3ccccc3)nc12`, the Inhibition is 2.71%.

Regarding `O=C(Cn1nc2ccc(Sc3cccc(F)c3)nn2c1=O)Nc1ccc2c(c1)OCCO2`, the Inhibition was -2.18%.

As to `CCc1ccccc1Sc1nccn2c(=O)n(CC(=O)N3CCN(c4ccccc4)CC3)nc12`, the Inhibition is on record as -11.22%.

On to `Cc1cccc(CN(c2ccc(F)cc2)S(=O)(=O)c2ccc3nnc(C)n3c2)c1`, for which the Inhibition is recorded as -8.57%.
